Bioassay records: PubChem, National Center for Advancing Translational Sciences (NCATS)
This is a sample that favours compounds with a hit; in the whole collection about 1.2% have one here.
gsp antagonist: qHTS for Antagonists of gsp, the Etiologic Mutation Responsible for Fibrous Dysplasia/McCune-Albright Syndrome: qHTS; gsp-mutant cells, cAMP HTRF, 30 min; Potency, µM (series often up to 76.9 µM), hits mostly inhibitors; actives 0.4% (n = 340,000); calls by dose curve; cell line not stated here;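 also: intracellular cAMP measured with PDE inhibitor Ro 20-1724 present during compound exposure; nearly all actives have a fitted effect of over 65% in size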
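Cells, 2000/well, grown 16–24 h in DMEM 10% FBS with 0.5 mg/ml G418, then compounds plus […] (300 uM addition stock), 30 min at 37C. cAMP read by HTRF (cAMP-d2 and anti-cAMP antibody-K in lysis buffer) after 30 min RT.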
TSHR antag: Antagonists of the Thyroid Stimulating Hormone Receptor: HTS campaign | Thyrotropin receptor (Homo sapiens), P16473 | TSHR-expressing cells, TSH-stimulated cAMP HTRF, 2 h; stronger effect = lower value | activity change, negative = inhibition, % at 11.5 µM | actives 0.2% (n = 330,000) | AID 504810, 2011;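 active = activity change below a set negative limit, meaning inhibition stronger than a set level, cut at about -70% in these data; inconclusive = activity change between two set negative limits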
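Antagonism was scored as loss of TSH-driven cAMP in TSHR cells, stimulated with 4nM TSH (EC80) for 2 hours at 37 deg C and detected by homogeneous HTRF competition immunoassay.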
uPA surface inh: qHTS for Inhibitors of Cell Surface uPA Generation; Potency, µM (doses to about 38.3 µM), most hits filed as inhibitors; cell surface uPA generation assay, qHTS; AID 540303, 2011; actives 0.31% (n = 330,000); active = well fitted inhibition curve with a large enough effect; inconclusive = small, poorly fitted or top-dose-only effect; inactive = no such curve, though single readings can be large or run the other way; tested in mouse RAW 264.7 cells; also: nearly all actives have a fitted effect of over 55% in size
CCT chaperon mod: High-Throughput Screening for Modulators of Cytosolic Chaperonin Activity; actives 0.3% (n = 360,000); purified chaperonin ATPase assay, HTRF ADP detection, 30 min; activity change, % (concentration not given with the values), hits read low; in the data active = activity change below about -30%
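We incubate TRiC, 40 or 20 nM final, with library compounds at 76 uM and 10 uM ATP for 30 min at 37 °C. ADP formed is detected with Transcreener HTRF reagents after 30 min at room temperature.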
gsp agonist: qHTS for Agonist of gsp, the Etiologic Mutation Responsible for Fibrous Dysplasia/McCune-Albright Syndrome: qHTS; actives 0.13% (n = 340,000); Potency, µM (highest dose often 76.9 µM), actives largely listed as activators; gsp mutant cells, cAMP HTRF, 30 min; active = well fitted activation curve with a large enough effect; inconclusive = small, poorly fitted or top-dose-only effect, or another doubt; inactive = no such curve, though single readings can be large or run the other way; cell line not stated here;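 also: phosphodiesterase inhibitor Ro 20-1724 added with compounds to block cAMP breakdown; nearly all actives have a fitted effect of over 60% in size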
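Cells stably selected in G418 were plated at 2000/well, grown 16-24 hr, then given compounds in DMSO with the PDE inhibitor […] (300 uM solution added) for 30 min at 37C; cAMP was read by HTRF.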
Mm-Cpn inhibitor: Inhibitors of TCP-1 ring complex (TRiC) of Methanococcus maripaludis (MmCpn): qHTS; Chaperonin Mm-Cpn (Methanococcus maripaludis); purified Mm-Cpn ATPase, ADP Transcreener TR-FRET; Potency, µM (top dose mostly 76.9 µM), actives largely listed as inhibitors; actives 0.031% (n = 330,000); active = well fitted inhibition curve with a large enough effect; inconclusive = small, poorly fitted or top-dose-only effect; also: nearly all actives have a fitted effect of over 80% in size
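Compound-treated chaperonin, 25 nM final, turns over 10 uM ATP at 37°C for 30 min following a 10 min preincubation; ADP generated competes with ADP-d2 for Eu-cryptate antibody, lowering FRET.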
Hits are given with their value; 0 = inactive; ? = inconclusive; - = not tested or not shown; [ ] = dose if it differs, or a comment.

SMILES	gsp antagonist	TSHR antag	uPA surface inh	CCT chaperon mod	gsp agonist	Mm-Cpn inhibitor
CCNC(=O)COC(=O)c1cc(=O)[nH]c2ccccc12	0	0	-	-34.7	0	0
Cc1nnsc1C(=O)N1CCCC(C(=O)c2ccc(C(F)(F)F)cc2)C1 (centres undefined)	0	0	0	0	0	0
CSc1nsc(SC)c1C(=O)NC(=O)Nc1cccnc1	0	0	0	-42	0	0
O=S(=O)(c1ccc(Br)s1)N1CCNCC1	0	0	0	0	?	0
CC(C)CCNC(=O)c1cn(CC(C)C)c(=O)c2c1c1ccccc1n2C	0	0	0	-41.1	0	0
O=C(NCCCN1CCCC1)c1ccc2c(c1)N(Cc1ccccc1F)C(=O)c1ccccc1S2=O (centres undefined)	0	0	0	0	0	0
COc1ccc(S(=O)(=O)N2N=C(c3cccc(NS(C)(=O)=O)c3)CC2c2ccco2)cc1 (centres undefined)	0	0	0	-69	0	0
CC1CCCCN1C(=O)c1ccc(OC2CCN(S(=O)(=O)N(C)C)CC2)cc1 (centres undefined)	0	0	0	0	0	0
C=C(C)CNC(=S)N/N=C(\C)c1ccc(Cl)s1	0	0	0	0	0	0
O=C(COC(=O)c1ccc(O)cc1O)Nc1cc(-c2ccccc2)nn1-c1ccccc1	35µM	0	0	0	0[15.4 µM]	0
NC(=O)c1ccsc1NC(=O)COC(=O)Cc1cccc2ccccc12	35µM	?	0	0	0	0
O=C(c1ccc(F)cc1F)N1CCN(c2ncccn2)CC1	0	0	0	0	?	0
CCCCNC1c2ccccc2C(=O)N1Cc1ccccc1 (centres undefined)	0	0	0	0	0	0
O=C(NO)c1ccccc1O	0	0	0	0	-	0
CN(C)c1ccc(-c2n(C)c3ccccc3[n+]2C)cc1	0	0	?	0	0	0
O=C(COC(=O)c1cc(=O)[nH]c2ccccc12)NCc1ccccc1	0	-	0	0	0	0
COc1ccccc1N1CCN(Cc2nc3ccccc3[nH]2)CC1	0	0	0	0	0[15.4 µM]	0
O=C(c1ccc2ncsc2c1)N1CCCCC1	0	0	0	-36	0	0
Cc1cccc(-c2nc3c(c(SCC(=O)N4CCOCC4)n2)Cc2c(CO)cnc(C)c2O3)c1	40µM	0	0	0	0	0
O=S(=O)(c1ccc(C(F)(F)F)cc1)N1CCCN(c2ccc(C(F)(F)F)cn2)CC1	0	0	0	-34	0[15.4 µM]	0
COC(=O)c1cc(C(=O)NNC(=O)c2ccc3c(c2)OCO3)cc([N+](=O)[O-])c1	0	0	0	0	0	0
O=C(NCc1ccccc1)c1cc(-c2cccc(O)c2)on1	0	0	2.8µM	0	0	0
O=C(NC1CCCc2ccccc21)c1ccccn1 (centres undefined)	0	0	0	0	0[15.4 µM]	0
Cc1ncc(CO)c2c1Oc1nc(-c3ccccc3)nc(SCC(=O)N3CCOCC3)c1C2	?	0	0	0	?	0
COc1ccc2nc3oc(C(=O)NCCCOC(C)C)cc3cc2c1	50µM	0	0	0	?	0
O=C(Nc1ccc(-c2noc(CCc3ccccc3)n2)cc1)c1ccco1	?	0	0	-56	0	0
COc1ccc2c(-c3ccc(OCCN4CCOCC4)cc3)c(-c3ccccc3OC)sc2c1	0	0	0	0	-	32µM
Cc1c(O)nc(SCC(=O)Nc2ccc3c4c(cccc24)CC3)n(-c2ccccc2)c1=O	0	0	0	0	0[15.4 µM]	0
CC(C)(C)c1ccc(CSc2nc(N)cc(=O)[nH]2)cc1	0	0	0	-55	0[15.4 µM]	0
CCCC(=NC(C)CC)C1=C(O)CC(c2ccccc2)CC1=O (centres undefined)	0	-88	0	0	0[15.4 µM]	0
